Experimental data published in PubChem BioAssay (NCI).
This is part of a sample that, as a whole, favours compounds with a hit. Of some 83,000 tested, about 20% had one in any assay.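 Plates (96-well) were seeded with cells, treated with compound at one concentration, and incubated for 48 hours before percent growth was determined.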 Activity calls are given as the source filed them. Rule for the calls: active = growth percent below 10; inactive = the rest.

Experiments:
Assay in all cases: NCI-60 one-dose screen, 48 h (100 = growth as untreated, 0 = no growth, -100 = all killed)
Conditions in all cases: 10 µM unless noted
[1] = system: T-47D breast
[2] = system: BT-549 breast
[3] = system: MDA-MB-435 melanoma
[4] = system: SW-620 colon
[5] = system: MCF7 breast
[6] = system: HCT-116 colon
[7] = system: HCC-2998 colon
[8] = system: KM12 colon

Measured: growth

CC1=C(SCCC(=O)OC(C[Se]C2=C(C)C(=O)c3ccccc3C2=O)C(=O)NC(C)(C)C)C(=O)c2ccccc2C1=O (stereo not given)
active: [1] -52.9% | [2] -96.2% | [3] -86.8% | [4] -80% | [5] -63.5% | [6] -70.9% | [7] -82.8% | [8] -94.6%

CCCCNc1nc(NN2C(=O)c3cccc4cccc(c34)C2=O)nc(-n2cnc3ccccc32)n1
inactive: [1] 74.7% | [2] 98.8% | [3] 99.2% | [4] 109% | [5] 72.6% | [6] 88.3% | [7] 105% | [8] 25.4%

O=C1CN(CCN2CC(=O)N(Cc3ccccc3)C(=O)C2)CC(=O)N1Cc1ccccc1
inactive: [1] 99% | [2] 104% | [3] 106% | [4] 96.8% | [5] 94.7% | [6] 98.6% | [7] 121% | [8] 103%

Clc1ccc(C(/C=C/c2sc(Cl)nc2Cl)=N/Nc2cc(Cl)cc(Cl)c2)cc1
inactive: [1] 98.2% | [2] 115% | [3] 101% | [4] 106% | [5] 100% | [6] 106% | [7] 112% | [8] 105%

COC(=O)CCC/C=C\C[C@H]1C=CC(=O)/C1=C/C[C@@H](O)CCc1cccc(C(F)(F)F)c1
active: [1] 9.77% | [2] -11.4% | [3] -82.2% | [4] -40% | [5] 6.5% | [6] -89% | [7] -89.6% | [8] -51.9%

O=C1/C(=C/c2ccc(F)cc2)Sc2c(Br)cccc21
inactive: [1] 43.4% | [2] 87% | [3] 102% | [4] 89.4% | [5] 20.1% | [6] 85.8% | [7] 99.3% | [8] 86%

CCCCCCN(CCCCCC)c1ccc(/C=C2/SC(=O)NC2=O)c(C)c1
inactive: [1] 77.2% | [2] 98.3% | [3] 82.1% | [4] 88.6% | [5] 79.2% | [6] 63.7% | [7] 67.4% | [8] 80.3%

C#Cc1cccc(NC(=O)c2ccc(NC(=O)C=C)cc2)c1
inactive: [1] 55.6% [8.25 µM] | [2] 77% [8.25 µM] | [3] 65.5% [8.25 µM] | [4] 77.9% [8.25 µM] | [5] 59% [8.25 µM] | [6] 57.4% [8.25 µM] | [7] 101% [8.25 µM] | [8] 96.7% [8.25 µM]

COc1cccc(Cc2cc(-c3ccccc3)nn(CC(=O)c3ccccc3)c2=O)c1
inactive: [1] 72.5% | [2] 64.5% | [3] 61.2% | [4] 55.1% | [5] 45.9% | [6] 68.9% | [7] 84.7% | [8] 57.8%

Cc1nc2nc(SCC(=O)O)[nH]c2c(=O)[nH]1
inactive: [1] 96.7% | [2] 97.2% | [3] 107% | [4] 98.5% | [5] 93.2% | [6] 104% | [7] 101% | [8] 105%

CCOC(=O)c1cn2ncnc(Oc3ccc(NC(=O)NCCN4CCN(C)CC4)c(Cl)c3)c2c1C
inactive: [1] 25.5% | [2] 77.8% | [3] 40.7% | [4] 69% | [5] 65.5% | [6] 45.3% | [7] 89.2% | [8] 91.4%

CCCCCCNC(=O)Oc1ccc(/C(=C(\C)c2ccc(Cl)cc2)c2ccc(OCCN3CCCCC3)cc2)cc1
inactive: [1] 29.1% | [2] 64.4% | [3] 52.6% | [7] 62.9% | [8] 36.5%
active: [4] 7.33% | [5] 7.75% | [6] 6.05%

CCN1C(=O)N(CC)C2Nn3c(s/c(=C4\C(=O)N(CCC(C)C)c5ccccc54)c3=O)=NC21 (stereo not given)
inactive: [1] 36.3% | [2] 99.6% | [3] 12.5% | [4] 61.1% | [5] 15.1% | [6] 12.6% | [7] 99.8% | [8] 67.9%

CN(C)c1ccc(/C=N\Nc2cc(=O)[nH]c3ccc(Cl)cc23)cc1
inactive: [1] 81.7% | [2] 85.5% | [3] 105% | [4] 86% | [5] 81% | [6] 88.4% | [7] 104% | [8] 104%

CCOC(=O)CC1C(COC(=O)NC)OC(n2cnc3c(NC(=O)Nc4ccccc4)ncnc32)C1O[Si](C)(C)C(C)(C)C (stereo not given)
active: [7] -8.59%
inactive: [1] 29.1% | [2] 64.5% | [3] 49.3% | [4] 72.2% | [5] 11.7% | [6] 17.1% | [8] 31.2%
